Source: PubChem BioAssay (Tox21)
Records with an inconclusive call do not appear. Values without a mark were called inactive. Activity calls are given as the source filed them. The call rests on the fitted dose curve.

Molecular target: Vitamin D3 receptor (Homo sapiens) (UniProt P11473)
Assay: qHTS assay to identify small molecule agonists of the vitamin D receptor (VDR) signaling pathway (AID 743222)
Details: HEK293T VDR-UAS-bla, beta-lactamase FRET ratio, 16 h; series mostly up to 63.5 µM; activation: at the top concentration
Source text: National Center for Advancing Translational Sciences [NCATS]
NIH Chemical Genomics Center [NCGC]
U.S. Environmental Protection Agency [EPA]
National Institutes of Environmental Health Sciences [NIEHS]
National Toxicology Program [NTP]
U.S. Food and Drug Administration [FDA]
The vitamin D receptor (VDR), a member of nuclear hormone receptor superfamily, plays a critical role in calcium homeostasis and bone metabolism. It is also involved in cell differentiation and growth, and thrombogenicity.
Tox21 Assay Protocol Summary:
VDR-bla cells were dispensed at 2,000 cells/6 uL/well into black wall/clear-bottom 1536-well plates using a Multidrop Combi (Thermo Fisher Scientific, Waltham, MA) dispenser. After the assay plates were incubated at a 37C and 5% CO2 for 4 h, 23 nL of compounds dissolved in DMSO, positive controls or DMSO only was transferred to the assay plate by a Pintool station (Kalypsys, San Diego, CA). The plates were incubated at 37C and 5% CO2 for 16 h. After 1 uL of LiveBLAzerTM B/G FRET substrate was added using a Bioraptr Flying Reagent Dispenser (FRD) workstation (Beckman Coulter, Indianapolis, IN, USA), the plates were incubated at room temperature for 2 h, and fluorescence intensity was measured by an Envision plate reader (PerkinElmer, Shelton, CT).
On the % scale 0 is the no-effect control and ±100 the full control effect.

Sequence of Vitamin D3 receptor (Homo sapiens) (P11473 whole entry, looked up): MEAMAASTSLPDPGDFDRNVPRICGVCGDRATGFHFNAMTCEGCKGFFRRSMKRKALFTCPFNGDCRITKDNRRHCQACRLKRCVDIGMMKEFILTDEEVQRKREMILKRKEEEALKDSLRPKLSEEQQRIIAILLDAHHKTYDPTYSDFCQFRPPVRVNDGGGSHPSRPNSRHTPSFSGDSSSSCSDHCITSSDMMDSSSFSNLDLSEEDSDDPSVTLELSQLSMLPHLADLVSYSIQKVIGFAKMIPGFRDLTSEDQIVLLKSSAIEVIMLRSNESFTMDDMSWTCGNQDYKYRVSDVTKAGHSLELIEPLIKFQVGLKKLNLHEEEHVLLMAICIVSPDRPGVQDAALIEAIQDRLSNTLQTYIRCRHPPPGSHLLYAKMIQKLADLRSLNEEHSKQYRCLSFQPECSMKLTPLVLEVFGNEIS

Row | SMILES | activation | Potency
1 | CCCC(CC)CCCCCCCN (stereo not given) | 8.45% [at 81.1 µM] | –
2 | CCNc1nc(NC(C)CC)nc(OC)n1 (stereo not given) | -16.1% | –
3 | Oc1ccc(-c2ccccc2)c(Cl)c1 | 1.8% | –
4 | CC(C)(C)CC(C)(C)c1ccccc1O | 3.16% [at 81.1 µM] | –
5 | O=S(=O)(O)CCCN1CCOCC1 | 12.3% | –
6 | CCCCCCCOC(=O)c1ccc(O)cc1 | – | inactive
7 | CC(C(O)c1ccccc1)N(C)CCOC(c1ccccc1)c1ccccc1 (stereo not given) | -11.1% | –
8 | O=C(O)CCCCCCC(=O)O | 8.07% [at 81.1 µM] | –
9 | NC(=O)c1nc(-c2cccc(-c3cc(F)ccc3OCC(F)(F)C(F)(F)F)c2)n[nH]1 | 0.774% | –
10 | COc1ccccc1OCCNCC(O)COc1cccc2[nH]c3ccccc3c12 (stereo not given) | 0.195% | –
11 | NCCCC(O)(P(=O)(O)O)P(=O)(O)O | 2.69% | –
12 | CCCCCCC(C)OC(=O)COc1nc(F)c(Cl)c(N)c1Cl (stereo not given) | 9.56% | –
13 | CCN(CC)CCNc1ccc(CO)c2sc3ccccc3c(=O)c12 | 9.18% | –
14 | c1cc(OCC2CO2)cc(OCC2CO2)c1 (stereo not given) | 2.33% | –
15 | C=C1C(C)(C)[C@@]2(Cl)C(Cl)[C@]1(Cl)C(Cl)(Cl)C2(Cl)Cl (stereo not given in full) | 23% | –
16 | Nc1cc(Cl)c([N+](=O)[O-])cc1O | -14% | –
17 | Brc1ccccc1-c1ccccc1 | 7.9% | –
18 | C=C(c1ccc(C(=O)O)cc1)c1cc2c(cc1C)C(C)(C)CCC2(C)C | -18.4% | –
19 | CCOC(=O)[C@@](C)(N)Cc1ccc(O)c(O)c1 | 4.57% | –
20 | Nc1ncnc2c1ncn2[C@@H]1O[C@H](COP(=O)(O)O)[C@@H](O)[C@H]1O | 1.49% | –

Row | SMILES | activation | Potency
21 | NC(=O)c1ccccc1N | 3.36% [at 81.1 µM] | –
22 | COC(=O)[C@]1(C)CCC[C@@]2(C)[C@H]1CC=C1C=C(C(C)C)CC[C@@H]12 | 0.873% | –
23 | CCN(CC)CCOC(=O)C1(C2CCCCC2)CCCCC1 | 4.19% | –
24 | Cc1c(C)n(Cc2ccccc2)c2ccc(C(=O)OCCN(C)C)cc12 | -0.337% | –
25 | CCCCCCCC/C=C\CCCCCCCC(=O)NCc1ccc(O)c(OC)c1 | 11.1% | –
26 | CCc1ccc(O)c(C(C)(C)C)c1 | -1.49% | –
27 | CC(C)c1ccc(O)c(C(C)C)c1 | 0.312% | –
28 | CCCCCCCCCC(=O)N(C)C | -6.3% [at 81.1 µM] | –
29 | C[C@]12CC[C@H]3C(=CCc4cc(O)ccc43)[C@@H]1CCC2=O | -15.3% | –
30 | CCCCCCOc1cc(C)c(O)c(C)c1C | -10.7% [at 81.1 µM] | –
31 | O=C1Nc2ccc(Cl)cc2[C@@](C#CC2CC2)(C(F)(F)F)O1 | -2.36% | –
32 | C=CC(=C)CCC=C(C)C | 0.843% | –
33 | CCOC(=O)N1CCC(=C2c3ccc(Cl)cc3CCc3cccnc32)CC1 | – | inactive
34 | CN(C)CCCN1c2ccccc2Sc2ccc(C(F)(F)F)cc21 | -17.9% | –
35 | CNC(=O)c1cc(Oc2ccc(NC(=O)Nc3ccc(Cl)c(C(F)(F)F)c3)cc2)ccn1 | -10.2% | –
36 | ClC/C=C\CCl | 11.9% [at 81.1 µM] | –
37 | C=CC(=O)OCCC#N | 12.2% [at 81.1 µM] | –
38 | CCCCN(CCCC)CCC(O)c1cc2c(Cl)cc(Cl)cc2c2cc(C(F)(F)F)ccc12 (stereo not given) | 0.574% | –
39 | CC1CCCCN1CCCOC(=O)c1ccc(OC2CCCCC2)cc1 (stereo not given) | -3.97% | –
40 | O=C1OC(OC(=O)c2cccnc2Nc2cccc(C(F)(F)F)c2)c2ccccc21 (stereo not given) | -0.31% | –
